Source: PubChem BioAssay (Tox21)
Inconclusive results are not listed. Active and inactive are the calls of the source. Unless noted, the call rests on the fitted dose curve; in most records, active means well fitted curve in the direction sought with a large enough effect in the repeat runs; inconclusive means weak or mixed curves; inactive means no such curve, though single readings can be large; an effect the other way counts as inactive or inconclusive.

Legend:
[1] = qHTS assay to identify aromatase inhibitors - cell viability counter screen (AID 743084);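 further: cells stimulated with testosterone during compound exposure; nearly all actives have a fitted effect of over 55% in size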; further: potency means the concentration at half of the fitted maximal effect
[2] = qHTS assay to identify small molecule that activate the aryl hydrocarbon receptor (AhR) signaling pathway - cell viability counter screen (AID 743086); further: nearly all actives have a fitted effect of over 45% in size; further: potency means the concentration at half of the fitted maximal effect
In short: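 HepG2-AhR-luc (HG2L7.5c1) cells, 4000/well, treated 24 h at 37 C with compound; viability measured as CellTiter-Fluor fluorescence after 30 min in the same wells as the luciferase read.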

[3] = qHTS assay to identify small molecule antagonists of the peroxisome proliferator-activated receptor gamma (PPARg) signaling pathway - cell viability counter screen (AID 743194); further: nearly all actives have a fitted effect of over 55% in size; further: potency means the concentration at half of the fitted maximal effect
In short: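 Cytotoxicity counter screen in PPARg-bla HEK293H cells, same wells as reporter assay. Compounds plus 50 nM rosiglitazone (final) for 17 h at 37 C, then viability read by CellTiter-Glo luminescence.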

[4] = qHTS assay for small molecule agonists of the antioxidant response element (ARE) signaling pathway - cell viability counter screen (AID 743203; calls by dose curve; further: nearly all actives have a fitted effect of over 55% in size; further: potency means the concentration at half of the fitted maximal effect)
In short: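 Cells (ARE-bla HepG2, 2,000/well) receive DMSO-dissolved compounds after a 5 hrs rest. Plates incubate 16 hrs at 37C/5% CO2. CellTiter-Glo luminescence is then recorded after 30 min at room temperature.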

[5] = qHTS assay for small molecule activators of the heat shock response signaling pathway - cell viability counter screen (AID 743209); further: nearly all actives have a fitted effect of over 50% in size
In short: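 Quantitative HTS format, Tox21 10K library. HeLa cells carrying an HSE-driven beta-lactamase reporter were treated 5 h at 37 C, then assessed for viability by CellTiter-Glo luminescence.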

[6] = qHTS assay for small molecule activators of the heat shock response signaling pathway (AID 743210; active means well fitted activation curve with a large enough effect in the signal ratio in the repeat runs, with a control signal flat, not every such curve was filed as active; the % refers to the signal ratio;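 further: HeLa cells with beta-lactamase reporter driven by heat shock elements; series mostly up to about 63 µM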)
In short: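 Quantitative high-throughput format using an engineered HeLa line in which heat shock response elements drive beta-lactamase; after 5 h with compound, cells received a B/G FRET substrate and fluorescence was read.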

[7] = molecular target: Peroxisome proliferator-activated receptor gamma (Homo sapiens) (UniProt P37231); test: qHTS assay to identify small molecule agonists of the peroxisome proliferator-activated receptor gamma (PPARg) signaling pathway (AID 743094; active means well fitted activation curve with a large enough effect in the signal ratio in the repeat runs, not every such curve was filed as active; the % refers to the signal ratio)
Chain of Peroxisome proliferator-activated receptor gamma (Homo sapiens) (P37231 whole entry, looked up): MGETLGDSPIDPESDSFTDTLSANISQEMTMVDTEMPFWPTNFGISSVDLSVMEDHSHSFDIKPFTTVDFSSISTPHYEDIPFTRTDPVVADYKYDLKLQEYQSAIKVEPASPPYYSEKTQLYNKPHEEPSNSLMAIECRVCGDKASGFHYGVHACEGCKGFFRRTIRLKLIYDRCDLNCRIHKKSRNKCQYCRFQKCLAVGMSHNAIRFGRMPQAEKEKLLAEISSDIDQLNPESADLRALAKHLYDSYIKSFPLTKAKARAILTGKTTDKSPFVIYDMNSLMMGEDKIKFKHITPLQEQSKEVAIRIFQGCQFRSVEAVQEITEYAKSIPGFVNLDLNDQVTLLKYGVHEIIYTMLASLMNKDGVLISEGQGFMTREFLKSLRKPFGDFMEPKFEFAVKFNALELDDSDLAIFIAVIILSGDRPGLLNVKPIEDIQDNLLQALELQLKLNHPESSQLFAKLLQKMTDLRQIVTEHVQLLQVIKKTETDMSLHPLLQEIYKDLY
In short: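 Stably transfected HEK293H cells (GeneBLAzer PPARg UAS-bla) were incubated with test substances for 17 h at 37C after a 5 h pre-incubation; beta-lactamase activity was then detected by FRET substrate fluorescence.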

[8] = qHTS assay for small molecule agonists of the antioxidant response element (ARE) signaling pathway (AID 743202; active means well fitted activation curve with a large enough effect in the signal ratio in the repeat runs, not every such curve was filed as active; the % refers to the signal ratio; further: potency means the concentration at half of the fitted maximal effect)
In short: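 Agonist mode reporter screen: HepG2 cells with ARE-controlled beta-lactamase are incubated with test compounds for 16 h at 37 C, and beta-lactamase activity is measured as fluorescence of cleaved B/G FRET substrate.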

[9] = molecular target: Peroxisome proliferator-activated receptor gamma (Homo sapiens) (UniProt P37231); test: qHTS assay to identify small molecule antagonists of the peroxisome proliferator-activated receptor gamma (PPARg) signaling pathway (AID 743191; calls by dose curve; further: series mostly up to about 63 µM; nearly all actives have a fitted effect of over 30% in size)
In short: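 GeneBLAzer PPARg UAS-bla HEK293H cells, 5 h post-plating, exposed to compounds 17 h at 37C. LiveBLAzer B/G FRET substrate added for 1 h at room temperature; beta-lactamase reporter read by fluorescence intensity.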

[10] = molecular target: Aryl hydrocarbon receptor (Homo sapiens) (UniProt P35869); test: qHTS assay to identify small molecule that activate the aryl hydrocarbon receptor (AhR) signaling pathway (AID 743085);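 further: HG2L7.5c1 human HepG2 liver cells with stably integrated DRE-driven firefly reporter; series mostly up to about 70 µM; nearly all actives have a fitted effect of over 15% in size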
Chain of Aryl hydrocarbon receptor (Homo sapiens) (P35869 whole entry, looked up): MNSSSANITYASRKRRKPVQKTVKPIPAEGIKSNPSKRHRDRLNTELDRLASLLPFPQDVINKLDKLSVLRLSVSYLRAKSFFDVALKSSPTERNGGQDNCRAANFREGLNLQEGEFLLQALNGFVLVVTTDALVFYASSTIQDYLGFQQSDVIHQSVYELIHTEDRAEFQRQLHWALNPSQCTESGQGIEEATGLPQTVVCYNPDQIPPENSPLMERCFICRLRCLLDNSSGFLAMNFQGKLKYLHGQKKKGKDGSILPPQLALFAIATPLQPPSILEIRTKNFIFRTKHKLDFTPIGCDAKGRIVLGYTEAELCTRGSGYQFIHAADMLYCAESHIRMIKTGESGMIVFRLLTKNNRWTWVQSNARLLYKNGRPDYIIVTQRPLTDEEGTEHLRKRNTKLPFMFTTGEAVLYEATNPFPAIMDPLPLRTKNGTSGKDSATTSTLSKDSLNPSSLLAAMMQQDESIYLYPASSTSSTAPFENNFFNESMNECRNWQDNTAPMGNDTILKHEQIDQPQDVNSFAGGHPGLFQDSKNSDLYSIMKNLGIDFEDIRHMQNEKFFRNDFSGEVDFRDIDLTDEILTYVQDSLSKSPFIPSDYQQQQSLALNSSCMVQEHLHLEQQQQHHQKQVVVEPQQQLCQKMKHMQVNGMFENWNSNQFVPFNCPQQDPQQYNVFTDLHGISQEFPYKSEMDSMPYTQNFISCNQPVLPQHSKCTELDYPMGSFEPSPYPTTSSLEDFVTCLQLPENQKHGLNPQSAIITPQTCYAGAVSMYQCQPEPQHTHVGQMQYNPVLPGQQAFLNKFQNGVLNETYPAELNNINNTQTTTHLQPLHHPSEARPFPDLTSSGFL
In short: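 Steps: seed HepG2-AhR-luc cells; allow 5 h at 37C; pin-transfer test compound or vehicle; incubate 24 h at 37C; add viability dye (30 min, 37C) and read fluorescence; add luciferase substrate (30 min, RT) and read luminescence.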
On the % scale 0 is the no-effect control and ±100 the full control effect.

CCOC(=O)c1ccc(NC(=O)CN2CCCCC2)cc1
inactive: Potency [1] | Potency [2] | Potency [3] | Potency [4] | Potency [5] | Potency [6]

CC1=C2[C@@H]([C@H](C)CC[C@H]2/C=C(\C)C(=O)O)[C@H](O)C1
inactive: Potency [1] | Potency [2] | outcome [7] | Potency [3] | Potency [8] | Potency [4] | Potency [5]

CCCCC(CC)COS(=O)(=O)O (stereo unspecified)
inactive: Potency [1] | Potency [2] | Potency [3] | Potency [5]

COC(=O)C1=C(C)NC(C)=C(C(=O)OC(C)(C)CN(C)CCC(c2ccccc2)c2ccccc2)C1c1cccc([N+](=O)[O-])c1 (stereo unspecified)
inactive: Potency [1] | outcome [7] | Potency [3] | Potency [4] | Potency [5] | Potency [6]

COc1ccc(/C=C/C(=O)c2ccc(OC)cc2OC)cc1
inactive: Potency [1] | Potency [2] | outcome [7] | Potency [3] | Potency [4] | Potency [5]

O=C(O)CNC(=O)c1ccccc1I
inactive: Potency [1] | outcome [7] | Potency [9] | Potency [3] | Potency [8] | Potency [4] | Potency [5]

Cc1ccc(Nc2c(F)cccc2Cl)c(CC(=O)O)c1
inactive: Potency [1] | Potency [2] | Potency [3] | Potency [4] | Potency [5] | Potency [6]

Oc1ccc2c(c1)Cc1ccccc1-2
inactive: Potency [1] | Potency [2] | outcome [7] | Potency [3] | Potency [4] | Potency [5] | Potency [6]
active: Potency [8] 34.4 µM

CCN(CC)c1cccc(O)c1
inactive: Potency [1] | Potency [2] | outcome [7] | Potency [3] | Potency [4] | Potency [5] | Potency [6]

SCCc1cnccn1
inactive: Potency [1] | Potency [2] | Potency [9] | Potency [3] | Potency [4]

CC(C(=O)O)c1ccc(C(=O)c2cccs2)cc1 (stereo unspecified)
inactive: Potency [1] | Potency [2] | Potency [3] | Potency [8] | Potency [4] | Potency [5] | Potency [6]

CCCOC(=O)c1c(Cl)c(Cl)c(Cl)c(Cl)c1C(=O)OCCC
inactive: Potency [1] | Potency [2] | outcome [7] | Potency [5]

Cc1cccc(C)c1NC(=O)c1cc(S(N)(=O)=O)c(Cl)cc1O
inactive: Potency [1] | Potency [2] | outcome [7] | Potency [3] | Potency [8] | Potency [5] | Potency [6]

CC1=CC[C@@H]2C[C@H]1C2(C)C
inactive: Potency [1] | Potency [2] | outcome [7] | activity change, negative = cytotoxicity [3] -33.5% [at 13.2 µM] | activation [8] -11.5% [at 18.1 µM] | activity change, negative = cytotoxicity [5] -3.23% [at 13.2 µM]

CC(CN(CCN(CC(C)OCCO)CC(C)OCCO)CC(C)OCCO)OCCO (stereo unspecified)
active: Potency [3] 37.5 µM | Potency [4] 33.1 µM
inactive: Potency [1] | Potency [2] | outcome [7] | Potency [5]

Cc1cc([N+](=O)[O-])ccc1N
inactive: outcome [7] | Potency [3] | Potency [8] | Potency [4] | Potency [5]
active: Potency [1] 53.8 µM

CCCCOC(=O)CCCCC(=O)OCCCC
inactive: Potency [1] | Potency [2] | outcome [7] | Potency [3] | Potency [8] | Potency [4] | Potency [5] | Potency [6]

O=C(NS(=O)(=O)/C=C/c1ccccc1)c1ccc(F)cc1Cl
inactive: Potency [1] | Potency [2] | Potency [3] | Potency [4] | Potency [5] | Potency [6]

CCCCCCC(CO)CCCC (stereo unspecified)
inactive: Potency [1] | Potency [2] | outcome [7] | Potency [8] | Potency [5] | Potency [6]

COc1ccc(-c2cc(C(F)F)nn2-c2ccc(S(N)(=O)=O)cc2)cc1F
inactive: Potency [1] | Potency [2] | outcome [7] | Potency [3] | Potency [4] | Potency [5] | Potency [6]

CC(C)CC(O)CC(C)C
inactive: Potency [1] | Potency [2] | outcome [7] | Potency [3] | Potency [4] | Potency [5] | Potency [6]

CC1CCCC(=O)C1=O (stereo unspecified)
inactive: Potency [1] | Potency [2] | outcome [7] | Potency [3] | Potency [8] | Potency [4] | Potency [5]

CCN(Cc1cccc(S(=O)(=O)O)c1)c1ccc(C(=C2C=CC(=[N+](CC)Cc3cccc(S(=O)(=O)O)c3)C=C2)c2ccccc2S(=O)(=O)[O-])cc1
active: Potency [1] 13.7 µM | Potency [2] 27.4 µM
inactive: outcome [7] | Potency [3] | Potency [8] | Potency [6]

O=C(O)c1cccc(Oc2ccccc2)c1
inactive: Potency [2] | Potency [9] | Potency [3] | Potency [8] | Potency [4] | Potency [5] | Potency [6]

CCO[Si](C)(CCCOCC1CO1)OCC (stereo unspecified)
inactive: Potency [10] | Potency [2] | outcome [7] | Potency [3] | Potency [4] | Potency [5]

CCOc1ncc(F)c(=O)[nH]1
inactive: Potency [9] | Potency [3] | Potency [8] | Potency [4] | Potency [5]

CCNc1nc(N)nc(Cl)n1
inactive: Potency [2] | Potency [3] | Potency [8] | Potency [5]

CCCCCCC(O)CCCCCCCCCCC(=O)OC (stereo unspecified)
inactive: Potency [2] | Potency [8] | Potency [4] | Potency [5]
